# Measurements published in PubChem BioAssay AID720541 (National Center for Advancing Translational Sciences (NCATS), 2013).
# The campaign covered roughly 1,300 compounds. About 420 (32%) were called active. Roughly 32% stayed inconclusive and do not appear here. The list shows a part of the results. A number with no mark means an inactive call. Calls follow the shape of the dose curve; as a rule, active = well fitted inhibition curve with a large enough effect; inconclusive = small, poorly fitted or top-dose-only effect; inactive = no such curve, though single readings can be large or run the other way.
# Target: C-terminal-binding protein 1 (Homo sapiens) (UniProt Q13363)
# Assay: qHTS for Inhibitors of the Phosphatase Activity of Eya2: Carboxyl-terminal binding protein (CtBP) Counterscreen for Cherry-picked Compounds; also: nearly all actives have a fitted effect of over 65% in size
# Conditions: purified protein-protein binding, AlphaScreen, 3 h; series mostly up to 46.1 µM; activity change, negative = inhibition: at the top concentration
# Procedure, shortened: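 AlphaScreen using 25 nM GST-E1A with 25 nM CtBP-6xHIS; compounds at 2.5 nM–46 uM final, 2 h at room temperature, then donor/acceptor beads (20 ug/mL) for 1 h in the dark. Signal normalized to E1A peptide inhibitor (maximum inhibition) and DMSO.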
# % is scaled to controls: 0 for no effect and ±100 for the full control effect; potency is read from the fitted curve at half-maximal effect.
Structure (SMILES),Potency,"activity change, negative = inhibition"
CCOC(=O)Cc1nnc(NC(=O)CSc2nnc3c(n2)[nH]c2ccccc23)s1,15.1 µM (active),
Cc1ccc(SCc2nc(N)nc(Nc3ccccc3C)n2)cc1C,,-16.7%
COc1ccc(NC(=O)COc2cccc3c2CCN(C)C3=O)c(OC)c1,8.49 µM (active),
O=C(NCCC1=CCCCC1)c1[nH]c(C(F)(F)F)nc1-c1ccccc1,,-26.7%
COc1ccc(NC(=O)CSc2ccc(-c3ccccn3)nn2)cc1OC,3.79 µM (active),
Oc1ccccc1-n1c(-c2ccccc2)ccc1-c1ccccc1,,-11%
Oc1c(C(c2cccs2)N2CCN(c3ccccc3)CC2)sc2ncnn12 (centres undefined),19 µM (active),
CCOC(=O)C1=C(N)Oc2c(oc(CO)cc2=O)C1c1ccc(Cl)cc1 (centres undefined),,-7.43%
Cc1cc(NC(=O)c2cccs2)cc(-c2nc3ncccc3o2)c1O,,-0.85%
CCC(=O)Nc1ccc(-c2nnc(SCc3ccccc3)n2C)cc1,,4%
CC(C)(C)C(=O)[C@H]1[C@H](c2ccccc2)[C@@]2(N=C(c3ccccc3)OC2=O)C2c3ccccc3C=NN21 (some centres undefined),,-22.7%
O=C(Oc1ccc(C(=S)N2CCOCC2)cc1)c1ccccc1,,-24.6%
N#C/C(=C\c1ccc(OC(=O)c2ccc(Cl)s2)cc1)c1nc2ccccc2[nH]1,,8.82%
O=C(COC(=O)c1n[nH]c(=O)c2ccccc12)Nc1cccc(S(=O)(=O)N2CCOCC2)c1,,-14%
COc1ccc(-c2csc(Nc3ccc(S(N)(=O)=O)cc3)n2)cc1OC,15.1 µM (active),
CC(C)Cc1nc2oc3c(=O)[nH]cnc3c2c2c1CCC2,15.1 µM (active),
C1=Cc2ccccc2/C1=C\c1cc2c3c(c1)CCCN3CCC2,8.49 µM (active),
COc1cccc(NC(=O)c2ccc3c(c2)CCN3S(C)(=O)=O)c1,,-12.5%
COc1ccc(N=C2SC(C(=O)N3CCN(c4ccc([N+](=O)[O-])cc4)CC3)CC(=O)N2C)cc1 (centres undefined),,-8.15%
O=C(/C=C/c1cccc([N+](=O)[O-])c1)Nc1cccc(NC(=O)c2cccs2)c1,,-26.4%
Cc1cccc(N2CCN(C(=O)C3COc4ccccc4O3)CC2)c1C (centres undefined),,1.89%
N#C/C(=C/c1ccc(OC(=O)c2ccc(Br)s2)cc1)c1nc2ccccc2[nH]1,,4.6%
COc1ccc(N2CCN(C(=O)Cc3ccc(Cl)cc3)CC2)cc1,,-20.1%
Cc1csc(NC(=O)CSc2sc3c(O)cc(=O)[nH]c3c2C#N)n1,12 µM (active),
COc1ccc(OC)c(Nc2nc(-c3sc(N)nc3C)cs2)c1,8.49 µM (active),

Structure (SMILES),Potency,"activity change, negative = inhibition"
CCc1ccc2nc(N(CCN(C)C)C(=O)c3ccc4ncsc4c3)sc2c1,,-26.6%
Cc1ccc(C(=O)ON=C2CCN(c3ccc([N+](=O)[O-])cc3)CC2)cc1,,-16.2%
CCOc1ccc2c(c1)-c1c(ssc1=S)C(C)(C)N2C(=O)CSC1=NCCS1,15.1 µM (active),
O=C(O)c1cccc(Nc2nc(-c3ccccc3)nc3ccccc23)c1,12 µM (active),
Cn1c(N)c(C(=O)CSc2nnc(NC3CCCCC3)s2)c(=O)n(C)c1=O,,-26.8%
O=C(O)CCCCCNS(=O)(=O)c1cccc2c1C(=O)c1ccccc1C2=O,5.36 µM (active),
COCC(C)n1c(-c2ccc3c(c2)NC(=O)CO3)csc1=Nc1ccc(OC(F)F)cc1 (centres undefined),,-25.4%
COC(=O)c1ccc(CSc2ccc3nnc(-c4ccccn4)n3n2)o1,7.57 µM (active),
Cc1ccc(-c2nc3ccccc3s2)cc1NC(=S)NC(=O)/C=C/c1ccco1,,4.31%
O=C(Oc1ccc(Cl)c2cccnc12)C12CC3CC(CC(C3)C1)C2,,19.6%
Cc1c(CC(=O)N[C@@H](C)C(=O)O)c(=O)oc2cc3occ(-c4ccccc4)c3cc12,6.75 µM (active),
C[N+](C)(CCCCCI)c1ccc(/C=C/c2nc3ccccc3s2)cc1,12 µM (active),
Cc1cccc(C)c1Nc1c(-c2ccccn2)nc2ccccn12,7.57 µM (active),
O=C(Nc1ccccc1Cl)N1CCN(c2ccc3nnc(-c4ccccc4)n3n2)CC1,5.36 µM (active),
Cc1cc(C)c2c(n1)sc1c(O)cc(=O)[nH]c12,,-12.6%
CCc1ccc2nc3nc(C)cc(C)c3c(N)c2c1,10.7 µM (active),
COc1cc(N=c2oc3c(C)ncc(CO)c3cc2C(N)=O)cc(OC)c1OC,4.78 µM (active),
COc1cc2c(cc1N)-c1ccc(N)cc1C2=O,16.9 µM (active),
Cn1c(=O)n(Cc2ccccc2)c(=O)c2c1nc(NCC1CCCO1)n2Cc1ccccc1 (centres undefined),,-19%
Cc1cc(OC(=O)c2ccc(Cl)cc2)cc(=O)n1C,,-16.9%
O=C1CCCC2=C1C(c1ccco1)Nc1ccc3ccccc3c12 (centres undefined),,-13.1%
O=C(Nc1cc(S(=O)(=O)N2CCOCC2)ccc1Cl)c1cc(=O)c2ccccc2o1,,-23.2%
CCc1nc2ccc(C(=O)NCCOc3ccc(OC)cc3)cn2c1N(CCC(C)C)CCN(C)C,,-15%
C[C@](N)(Cc1ccc(O)c(O)c1)C(=O)O,,8.6%
